Consider three sequences from the supplement of paper PMC6555819.

Common to all, as to assay: PBM binding z-score (relative to random genomic background probes); higher = stronger binding; sequences stand for … in GC…GCGATTGACAGCGTAGAATGAAGG
Assay [1] has as its system RARb homodimer (NR concentration 270 nM). Summed up:
(§1)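 Binding z-scores take random background probes as their reference. They come from custom Agilent 4×180K protein-binding microarrays incubated 1 h with ligand-free nuclear receptor dimers, with antibodies against each partner (one per run) detecting binding. Scanned fluorescence was regression-normalized.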

For assay [2], the system named is RARg:RXRa (NR concentration 270 nM, RXRa partner concentration 90 nM). Summed up:
as §1

For assay [3], the system named is RARg homodimer (NR concentration 270 nM). Summed up:
as §1

The subject of assay [4] is RXRa DBDmut IVT, anti-RXR (DBD mutation: RXRa K156A/R161A, NR concentration 90 nM). Summed up: as §1
Assay [5] relates to RXRa homodimer (NR concentration 180 nM). In outline: as §1
Assay [6] relates to THRa:RXRa (NR concentration 90 nM, RXRa partner concentration 90 nM). In outline: as §1
Assay [7] deals with THRa homodimer (NR concentration 90 nM). In outline: as §1
The subject of assay [8] is VDR homodimer (NR concentration 270 nM). In outline: as §1

For the sequence ATCGAAAGGTCGAAGGTGAGTATACCCACCCGAA, the PBM binding z-score was 2.51 in assay [1]; 4.29 in assay [2]; 3.81 in assay [3]; 0.771 in assay [4]; 5.16 in assay [5]; 2.27 in assay [6]. The results for the PBM binding z-score in assay [7] and in assay [8] were -0.0349 and 0.804, respectively.

On to GGAACGAGGGCATTCGAGTTGTTAGCATGGCGAT, for which the PBM binding z-score in assay [1] was determined as 0.647; in assay [2], 0.902; in assay [3], 1.17; in assay [4] it was 2.89; in assay [5] it was 0.659; in assay [6], 2.06. The results for the PBM binding z-score in assay [7] and in assay [8] were -0.524 and 2.43, respectively.

As to CCTGACGGGTCACTGACAGGTTATAGCATTTGGA, the PBM binding z-score in assay [1] is 2.98; in assay [2] it was 5.4; in assay [3] it was 4.25; in assay [4], 1.04; in assay [5], 4.25; in assay [6], 2.44. Also, the PBM binding z-score in assay [7] came out at 0.0984; in assay [8] it was 0.76.
